# Results as given in PubChem BioAssay (NCATS).
# Records with an inconclusive call do not appear. Values without a mark were called inactive. Calls of active or inactive are those of the source. The call rests on the fitted dose curve; in most records, active means well fitted curve in the direction sought with a large enough effect; inconclusive means small, poorly fitted or top-dose-only effect, or another doubt; inactive means no such curve, though single readings can be large; an effect the other way counts as inactive or inconclusive.
# Biological target: Calcium and integrin-binding protein 1 (Homo sapiens) (UniProt Q99828)
# Assay: Primary qHTS for Identification of Calcium Integrin Binding Protein 1 (CIB1) Competitor (AID 1508620);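 further: GST tagged CIB1 binding a fluorescein labelled alphaIIb integrin peptide tracer; top concentration of the series differs between compounds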
# Conditions: CIB1-GST / FITC-alphaIIb peptide fluorescence polarization; series mostly up to 57.7 µM; activity change, negative = inhibition: at the top concentration
# Method in brief: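 Fluorescence polarization competition: CIB1-GST (1 uM final) preincubated with compound 15 min at room temperature, then FITC-labeled alphaIIb peptide (100 nM final) added for another 15 min. Polarization read at Ex 480/Em 540.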
# On the % scale 0 is the no-effect control and ±100 the full control effect.
# Sequence of Calcium and integrin-binding protein 1 (Homo sapiens) (Q99828 whole entry, looked up): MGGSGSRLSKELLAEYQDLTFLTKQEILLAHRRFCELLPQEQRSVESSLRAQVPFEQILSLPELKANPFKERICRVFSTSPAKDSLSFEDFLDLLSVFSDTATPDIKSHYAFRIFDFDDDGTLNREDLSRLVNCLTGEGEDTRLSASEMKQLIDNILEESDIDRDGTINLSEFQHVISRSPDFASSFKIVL
Compound,"activity change, negative = inhibition [%]",Potency
Nc1ccn([C@@H]2O[C@H](CO)[C@@H](O)[C@H]2O)c(=O)n1,-1.01,–
CCC[C@H](Nc1nc(-c2ccc(NC(=O)NCC)c(OC)c2)ncc1C)c1cccnc1,-3.67,–
CCCC1OC2C[C@@H]3[C@H]4CCC5=CC(=O)C=C[C@]5(C)[C@H]4C(O)C[C@]3(C)[C@]2(C(=O)CO)O1 (stereo partly specified),-3.03,–
Nc1nc(Cl)nc2c1ncn2[C@@H]1O[C@H](CO)[C@@H](O)[C@H]1F,1.57,–
CC[C@H](NC(=O)[C@H](C)NC)C(=O)N1C[C@@H](O)C[C@H]1Cc1c(-c2[nH]c3cc(F)ccc3c2C[C@H]2C[C@H](O)CN2C(=O)[C@H](CC)NC(=O)[C@H](C)NC)[nH]c2cc(F)ccc12,-1.39,–
CC[C@H](C)C(=O)O[C@H]1C[C@H](O)C=C2C=C[C@H](C)[C@H](CC[C@@H](O)C[C@@H](O)CC(=O)O)[C@H]21,-8.51,–
O=C(c1ccc(C(=O)N2CCC(N3CCCC3)CC2)c(Nc2ccccc2)c1)N1CCC(N2CCCC2)CC1,–,inactive
CSc1cccc(Nc2ncc3cc(-c4c(Cl)cccc4Cl)c(=O)n(C)c3n2)c1,0.529,–

# System: not listed separately
# Assay: Primary qHTS for small molecule stabilizers of the endoplasmic reticulum resident proteome: Secreted ER Calcium Modulated Protein (SERCaMP) assay (AID 1508630)
# Conditions: SH-SY5Y GLuc-SERCaMP (Gaussia luciferase released on ER calcium loss) secretion, thapsigargin, luminescence; series mostly up to 38.4 µM; activity change, negative = inhibition: at the top concentration
# Method in brief: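 GLuc-SERCaMP-expressing SH-SY5Y cells, pretreated 16 h with compound, are challenged with thapsigargin to empty ER calcium stores; after 4 h, coelenterazine is added directly to the medium and luminescence is imaged.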
Compound,"activity change, negative = inhibition",Potency
NC(=O)c1ccc(N(C(N)=O)c2c(F)cccc2F)nc1-c1ccc(F)cc1F,0%,–
Nc1ncnc2c1c(-c1cccc(OCc3ccccc3)c1)cn2C1CC(CN2CCC2)C1 (stereo unspecified),0%,–
O=C(Nc1cccc(C(F)(F)F)c1)Nc1cc(S(=O)(=O)NC2CC2)ccc1-c1ccsc1,-29%,–
Cc1ccc2c(c1)c1c(n2CCc2ccc(C)nc2)CCN(C)C1,-82%,–
CNC(=O)c1ccc2c(C(=Nc3cccc(CN(C)C)c3)c3ccccc3)c(O)[nH]c2c1,219%,–
Nc1[nH]nc2nnc(-c3c(-c4ccccc4)nn4ccccc34)cc12,68.8%,–
COc1cc2ncn(-c3cc(OCc4ccccc4S(C)(=O)=O)c(C#N)s3)c2cc1OC,0%,–
CN1N=C(N)c2cn([C@@H]3O[C@H](COP(=O)(O)O)[C@@H](O)[C@@H]3O)c3ncnc1c23,52.4%,–
CN(C)c1ccc(-c2nc3ncc(Cl)c(N4CCN(CC(=O)Nc5nccs5)CC4)c3[nH]2)cc1,0%,–
CN1CCC(COc2cnc(-c3cccc(Cn4nc(-c5cccc(C#N)c5)ccc4=O)c3)nc2)CC1,147%,–
COc1nccc(-c2c(-c3ccc(F)cc3)ncn2C2CCC(O)CC2)n1 (stereo unspecified),–,inactive
NC(=O)c1nnn(Cc2cc(Cl)c(C(=O)c3ccc(Cl)cc3)c(Cl)c2)c1N,5.85%,–
OC[C@H]1O[C@@H](Oc2ccc(O)cc2)[C@H](O)[C@@H](O)[C@H]1O,179%,–
CCCCC(C=O)NC(=O)C(CC(C)C)NC(=O)OCc1ccccc1 (stereo unspecified),13.1%,–
COc1c(C)cnc(Cn2cnc3c(Cl)nc(N)nc32)c1C,0%,–
CN(C)CCOc1cc(-c2cn[nH]c2)ccc1NC(=O)C1COc2ccccc2O1 (stereo unspecified),45%,–
CN[C@H]1[C@@H](O[C@@H]2[C@H](O[C@@H]3[C@@H](O)[C@@H](O)[C@@H](N=C(N)N)[C@@H](O)[C@@H]3N=C(N)N)O[C@H](C)[C@@]2(O)C=O)O[C@@H](CO)[C@@H](O)[C@H]1O,99.7% [at 13 µM],–
N#CC1(c2cccc(C(=O)Nc3cc(Oc4ccc5nc(NC(=O)C6CC6)sc5n4)ccc3F)c2Cl)CC1,0%,–
Cc1csc(-c2nnc(Nc3ccc(Oc4ncccc4-c4ccnc(N)n4)cc3)c3ccccc23)c1,0%,–
CC(C)(OCc1nn(Cc2ccccc2)c2ccccc12)C(=O)O,46.7%,–
CC(=O)N1CCN(c2ccc(OCc3nn(C)c(C)c3-c3cccc4c(CCCOc5cc(C)c(Cl)c(C)c5)c(C(=O)O)n(Cc5cccnc5)c34)cc2)CC1,79.5%,–
O=C1NC(=O)C(c2cnc3ccccn23)=C1c1cn2c3c(cccc13)CN(C(=O)N1CCOCC1)CC2,19.2%,–
CS(=O)(=O)c1ccc(C2=C(c3ccccc3)C(=O)OC2)cc1,12.8%,–
OCCn1cc(-c2ccc3c(c2)CCC3=NO)c(-c2ccncc2)n1,133%,–
COc1nc(C)cnc1NS(=O)(=O)c1cccnc1-c1ccc(-c2nnco2)cc1,83.7%,–
CN[C@@H](C)[C@H]1[C@H](O)C[C@@]2(C)[C@@H]3CC[C@H]4C(C)(C)[C@@H](NC)CC[C@@]45C[C@@]35CC[C@]12C,2.7%,–
CCCCCCOC(=O)N=C(N)c1ccc(NCc2nc3cc(C(=O)N(CCC(=O)OCC)c4ccccn4)ccc3n2C)cc1,-3.78%,–
CC(C)(O)CC(=O)NCCn1ccc2ncnc(Nc3ccc(Oc4cccc(C(F)(F)F)c4)c(Cl)c3)c21,180%,–
